Measurements published in ChEMBL document CHEMBL4513216, “Probing the Open Global Health Chemical Diversity Library for Multistage-Active Starting Points for Next-Generation Antimalarials” (ACS Infect Dis, 2020).
Out of some 68,000 compounds screened, about 2,700 (4%) showed an effect of 50% or more. This is one part of a sample in which strong results are shown more often than they occur.

Test system: Plasmodium berghei
Experiment: Screen against P. berghei liver stage (PbLuc), transformed with Luciferase, at 2uM
Assay type: functional, HepG2
Settings: tested at 2 uM

First: Cc1cccc(OCCC(=O)N2CCCN(CC(N)=O)CC2)c1C
Second: CCn1cc(CN2CCCN(C(=O)c3cccn3C)CC2)cn1
The INHIBITION of the first is lower: -5.2% for the first, 19.18% for the second.

Compared with `CCCN(Cc1ccccc1O)S(=O)(=O)C(C)CC` (stereo unspecified), `CSC(C)CCN(Cc1ccccn1)Cc1sccc1C` (stereo unspecified) is lower in INHIBITION: 17.48% for the first, -22.06% for the second.

Compared with `CC(Cn1cccn1)NC(=O)c1ccsc1` (stereo unspecified), `Cc1ccc(CNC(=O)Nc2nccs2)cn1` is higher in INHIBITION: -18.04% for the first, -11.83% for the second.

Compared with `CC1c2ncc(CNC(=O)C3CC3)n2CCN1CC1CCC1` (stereo unspecified), `Cc1cc(C)n(CC2CCCCN2CCC(=O)Nc2cc(C)on2)n1` (stereo unspecified) is lower in INHIBITION: 35.07% for the first, 21.39% for the second.

Going from `Cc1cccc(-n2ncc3c2CCCC3NCC(C)(C)CO)c1C` (stereo unspecified) to `COc1cccc(CC(=O)N2CCCC(n3nc(C)cc3C)C2)c1` (stereo unspecified), the INHIBITION rises from 45.82% to 62.75%.

First: Cc1noc([C@@H]2C[C@H]3CN(C(=O)C4CCN(C)CC4)C[C@H]3O2)n1
Second: COCCC(=O)N1CC[C@@H]2O[C@@H](C)C[C@H]2C1
The INHIBITION of the first is higher: 33.12% for the first, 22.01% for the second.

Going from `CC(C)n1c(=O)c2sccc2n(CC(=O)Nc2ccccc2)c1=O` to `CS(=O)(=O)NCCC(=O)N1Cc2cnc(-c3ccccc3)nc2C1`, the INHIBITION falls from 10.62% to -49.29%.

First: Cc1ccc(CC(=O)N2CCCC(n3nc(C)cc3C)C2)cn1 (stereo unspecified)
Second: COc1ccc(CC(=O)N2CCCC(n3nc(C)cc3C)C2)cc1 (stereo unspecified)
The INHIBITION of the first is lower: 5.59% for the first, 52.87% for the second.

Going from `Cc1cc(C)n(C2CCCN(C(=O)Cc3ccc(C#N)cc3)C2)n1` (stereo unspecified) to `Cc1cc(C)n(C2CCCN(C(=O)Cc3cccc(F)c3)C2)n1` (stereo unspecified), the INHIBITION rises from -11.34% to 14.06%.

First: COc1ccc(CC(=O)N2CCCC(n3nc(C)cc3C)C2)cc1F (stereo unspecified)
Second: Cc1cc(C)n(C2CCCN(C(=O)c3ccnc(N(C)C)c3)C2)n1 (stereo unspecified)
The INHIBITION of the first is higher: 6.3% for the first, 3.17% for the second.

Going from `COc1ncc(CN(C)C2CCN(C(C)C)CC2)cn1` to `CCS(=O)(=O)CCN1CCC(N(C)Cc2ncc(C)o2)C1` (stereo unspecified), the INHIBITION falls from 36.08% to 31.55%.

First: Cn1cc(CNC2CCc3c(ccc(=O)n3Cc3cccnc3)C2)cn1 (stereo unspecified)
Second: Cn1cc(-c2nnn3c2COC(CNCc2ccncc2)C3)cn1 (stereo unspecified)
The INHIBITION of the first is higher: 17.69% for the first, -42.69% for the second.

First: O=C(NS(=O)(=O)c1cc(Cl)ccc1Cl)c1cccc2c1OCCO2
Second: COc1cccc(S(=O)(=O)NC(=O)CCC2CCCC2)c1
The INHIBITION of the first is lower: -55.23% for the first, 37.68% for the second.

First: Cc1nn(C)c2cnn(Cc3ccc(C(=O)N4CCN(C)CC4)o3)c12
Second: Cc1ccc2cc(C(=O)N3CCN(C(=O)N(C)C)CC3)ccc2n1
The INHIBITION of the first is lower: 1.33% for the first, 7.02% for the second.

First: CCn1cc(CN2CCCN(C(=O)CCN3CCCC3=O)CC2)cn1
Second: CCn1cc(CN2CCCN(C(=O)C3=NN(C)C(=O)CC3)CC2)cn1
The INHIBITION of the first is lower: -35.65% for the first, 59.73% for the second.

Going from `O=C(c1cccnc1)N1CCOC(c2ccc(-c3cncnc3)cn2)C1` (stereo unspecified) to `O=C(c1ccccc1-c1nnn[nH]1)N1CCOC(C(F)(F)F)C1` (stereo unspecified), the INHIBITION falls from -6.04% to -12.13%.

Going from `C[C@H]1C[C@H]2CN(C(=O)CCc3ccccc3)CC[C@H]2O1` to `C[C@H]1C[C@H]2CN(C(=O)CCOc3ccccc3)CC[C@H]2O1`, the INHIBITION falls from 65.32% to -12.84%.

First: Cc1n[nH]c(C)c1CCC(=O)NCC1COc2ccccc2C1 (stereo unspecified)
Second: CCCNC(=O)C1(CC2CC(c3ccccc3OC)=NO2)CCOCC1 (stereo unspecified)
The INHIBITION of the first is lower: 11.19% for the first, 51.57% for the second.

Going from `COCc1ccc(C(=O)N2CC[C@H](O)[C@@H](n3ccnc3)CC2)cc1` to `CC(C)Oc1ccc(C(=O)N2CC[C@H](O)[C@@H](n3ccnc3)CC2)cc1`, the INHIBITION rises from -7.01% to 52.69%.

Compared with `NC(=O)COc1ccc(C(=O)N2CCCC(n3ccnc3)C2)cc1` (stereo unspecified), `Cc1ccc2cc(C(=O)N3CCC(O)(C(F)(F)F)CC3)ccc2n1` is lower in INHIBITION: -10.05% for the first, -13.42% for the second.

First: Nc1cc2c(nn1)CCN(C(=O)C1CCc3ccccc31)C2 (stereo unspecified)
Second: CC1=NOC(C(=O)N2CCC(O)(c3ccc4nc(C)ccc4c3)CC2)C1 (stereo unspecified)
The INHIBITION of the first is higher: 16.89% for the first, -70.57% for the second.

Going from `CCOC(=O)N1CC2(CCNCC2)c2cc(Cl)ccc21` to `CCCOC(C)C(=O)N1CCC(O)(c2ccc3nc(C)ccc3c2)CC1` (stereo unspecified), the INHIBITION rises from -12.43% to 52.66%.

First: c1cc(CCNc2ccc(CC3CCNC3)cn2)ccn1 (stereo unspecified)
Second: Clc1cccc(C[C@@H]2NCCC[C@@H]2Nc2ccccc2)c1
The INHIBITION of the first is lower: -6.19% for the first, 33.95% for the second.

First: OCc1csc(N2CCCN(Cc3ccc(F)cc3)CC2)n1
Second: OCc1csc(N2CCN(Cc3cccc(F)c3)CC2)n1
The INHIBITION of the first is lower: 36.28% for the first, 45.82% for the second.

Compared with `Cc1cccc(CN2CCN(c3nc(CO)cs3)CC2)c1`, `Cc1c(-c2nc(-c3cccc(CN4CCOCC4)c3)no2)cnn1C` is lower in INHIBITION: 86.36% for the first, 35.56% for the second.

Compared with `Cc1noc(C)c1CN1CCc2ncnc(-c3ccc(F)cc3)c2CC1`, `Cc1cnc(-c2nc(-c3cccc(CN4CCOCC4)c3)no2)cn1` is lower in INHIBITION: 49.45% for the first, 15.74% for the second.

Going from `COc1ccccc1C1=NOC(CC2(C(=O)NCCO)CCOCC2)C1` (stereo unspecified) to `CCNC(=O)C1(CC2CC(c3ccccc3OC)=NO2)CCOCC1` (stereo unspecified), the INHIBITION rises from -39.01% to -2.93%.

Compared with `CCS(=O)(=O)N1CCC2(CC1)CC(COC)N(c1ncccn1)C2` (stereo unspecified), `COCCOCC(=O)N1CCC(O)(c2ccc3nc(C)ccc3c2)CC1` is lower in INHIBITION: 28.45% for the first, -3.38% for the second.

Compared with `Cc1cc(-c2nc(-c3cccc(CN4CCOCC4)c3)no2)no1`, `Cc1ccc2cc(C3(O)CCN(C)CC3)ccc2n1` is lower in INHIBITION: 53.19% for the first, 8.88% for the second.

Compared with `CCOCCNC(=O)c1ccc(OC)cc1I`, `COCCCNc1c(C#N)c2c(c3nncn13)CN(C)CC2` is higher in INHIBITION: 30.48% for the first, 52.23% for the second.

First: Cc1ccc2cc(C3(O)CCN(C(=O)[C@@H]4CCCCN4)CC3)ccc2n1
Second: Cc1ccc2cc(C3(O)CCN(C(=O)CN4CCCC4)CC3)ccc2n1
The INHIBITION of the first is higher: 53.98% for the first, 8.65% for the second.

Going from `Cc1ccc2cc(C3(O)CCN(C(=O)CSC(C)C)CC3)ccc2n1` to `Cc1nc(CN2CCCC(Cn3cc(CCO)nn3)C2)c2ccccn12` (stereo unspecified), the INHIBITION falls from 70.17% to -27.82%.

First: CN1CCc2c(C#N)c(NCCCO)n3cnnc3c2C1
Second: COCCNc1c(C#N)c2c(c3nncn13)CN(C)CC2
The INHIBITION of the first is lower: -9.74% for the first, 18.59% for the second.
